# Legend:
# [1] = biological target: T1, Inhibitor of nuclear factor kappa-B kinase subunit epsilon (Homo sapiens) (UniProt Q14164); details: at 1 µM;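 further: reported values are averaged percent inhibition figures against human IKKε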
# T1 sequence (whole entry): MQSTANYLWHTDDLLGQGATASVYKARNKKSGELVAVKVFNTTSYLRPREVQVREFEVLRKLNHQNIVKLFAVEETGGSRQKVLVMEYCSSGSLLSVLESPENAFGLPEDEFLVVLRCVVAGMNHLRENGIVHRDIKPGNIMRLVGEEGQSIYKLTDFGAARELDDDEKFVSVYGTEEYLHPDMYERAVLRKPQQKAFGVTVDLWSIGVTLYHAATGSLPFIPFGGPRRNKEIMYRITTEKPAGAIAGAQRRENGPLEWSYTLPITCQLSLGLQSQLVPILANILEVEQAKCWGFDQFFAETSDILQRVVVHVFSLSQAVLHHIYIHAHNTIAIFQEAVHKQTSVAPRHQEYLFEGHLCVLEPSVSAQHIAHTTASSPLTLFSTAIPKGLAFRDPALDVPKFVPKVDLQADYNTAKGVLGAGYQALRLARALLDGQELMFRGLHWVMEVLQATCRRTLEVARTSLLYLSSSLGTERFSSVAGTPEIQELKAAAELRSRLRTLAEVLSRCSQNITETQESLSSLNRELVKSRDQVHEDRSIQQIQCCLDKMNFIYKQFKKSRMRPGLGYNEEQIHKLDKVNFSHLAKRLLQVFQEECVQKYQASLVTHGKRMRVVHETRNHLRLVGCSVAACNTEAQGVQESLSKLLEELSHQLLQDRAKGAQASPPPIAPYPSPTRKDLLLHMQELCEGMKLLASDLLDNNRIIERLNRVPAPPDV
# [2] = biological target: T2, Serine/threonine-protein kinase Nek1 (Homo sapiens) (UniProt Q96PY6); details: at 0.1 µM
# T2 sequence (whole entry): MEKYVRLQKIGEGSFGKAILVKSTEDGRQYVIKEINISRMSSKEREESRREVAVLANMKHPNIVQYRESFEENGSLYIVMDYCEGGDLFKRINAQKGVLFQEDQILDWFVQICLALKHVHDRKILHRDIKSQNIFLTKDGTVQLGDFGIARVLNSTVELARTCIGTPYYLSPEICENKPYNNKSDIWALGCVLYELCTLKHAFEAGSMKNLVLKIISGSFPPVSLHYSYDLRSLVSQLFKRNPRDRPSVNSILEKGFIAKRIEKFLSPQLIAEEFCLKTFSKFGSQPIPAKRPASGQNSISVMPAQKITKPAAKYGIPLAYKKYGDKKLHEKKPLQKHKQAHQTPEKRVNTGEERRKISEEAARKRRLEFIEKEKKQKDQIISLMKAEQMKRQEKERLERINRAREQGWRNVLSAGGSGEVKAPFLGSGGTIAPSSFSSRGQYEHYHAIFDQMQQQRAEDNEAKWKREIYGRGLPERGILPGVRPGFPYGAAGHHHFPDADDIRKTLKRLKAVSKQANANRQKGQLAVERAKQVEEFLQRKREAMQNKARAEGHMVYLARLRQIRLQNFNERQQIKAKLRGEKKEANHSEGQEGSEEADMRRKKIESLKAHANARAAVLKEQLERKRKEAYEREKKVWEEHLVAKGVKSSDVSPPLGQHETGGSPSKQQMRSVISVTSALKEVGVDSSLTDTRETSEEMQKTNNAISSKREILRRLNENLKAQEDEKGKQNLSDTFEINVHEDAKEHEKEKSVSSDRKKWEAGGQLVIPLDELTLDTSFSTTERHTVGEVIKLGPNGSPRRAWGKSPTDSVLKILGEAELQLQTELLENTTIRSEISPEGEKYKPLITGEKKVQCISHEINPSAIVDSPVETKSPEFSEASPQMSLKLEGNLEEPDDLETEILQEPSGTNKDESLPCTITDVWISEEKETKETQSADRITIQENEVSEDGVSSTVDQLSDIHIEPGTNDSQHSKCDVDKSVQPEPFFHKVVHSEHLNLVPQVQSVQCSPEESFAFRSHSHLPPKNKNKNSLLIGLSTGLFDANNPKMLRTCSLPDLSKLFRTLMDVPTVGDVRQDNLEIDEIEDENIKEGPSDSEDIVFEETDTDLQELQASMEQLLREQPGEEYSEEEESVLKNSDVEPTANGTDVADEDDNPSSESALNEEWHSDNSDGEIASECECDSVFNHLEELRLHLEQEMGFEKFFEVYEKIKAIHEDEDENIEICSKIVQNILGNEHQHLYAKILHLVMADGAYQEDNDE
# [3] = biological target: T2, Serine/threonine-protein kinase Nek1 (Homo sapiens); details: at 1 µM
# [4] = biological target: T3, Serine/threonine-protein kinase Nek2 (Homo sapiens) (UniProt P51955); details: at 0.1 µM
# T3 sequence (whole entry): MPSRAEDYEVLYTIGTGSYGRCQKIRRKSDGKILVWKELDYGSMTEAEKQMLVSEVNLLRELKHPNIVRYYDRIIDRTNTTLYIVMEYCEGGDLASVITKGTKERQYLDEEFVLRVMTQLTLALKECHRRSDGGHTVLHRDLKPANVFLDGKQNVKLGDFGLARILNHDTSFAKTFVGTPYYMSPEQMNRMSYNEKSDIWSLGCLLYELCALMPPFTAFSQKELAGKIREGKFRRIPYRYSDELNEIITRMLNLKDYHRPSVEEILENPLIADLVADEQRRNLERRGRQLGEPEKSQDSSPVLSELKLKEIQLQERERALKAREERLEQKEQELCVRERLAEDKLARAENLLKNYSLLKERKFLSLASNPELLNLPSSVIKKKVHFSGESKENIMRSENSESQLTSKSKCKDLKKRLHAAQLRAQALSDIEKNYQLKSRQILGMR
# [5] = biological target: T3, Serine/threonine-protein kinase Nek2 (Homo sapiens); details: at 1 µM
# [6] = biological target: Serine/threonine-protein kinase Nek6 (Homo sapiens) (UniProt Q9HC98); details: at 0.1 µM
# Sequence of Serine/threonine-protein kinase Nek6 (Homo sapiens) (Q9HC98 whole entry): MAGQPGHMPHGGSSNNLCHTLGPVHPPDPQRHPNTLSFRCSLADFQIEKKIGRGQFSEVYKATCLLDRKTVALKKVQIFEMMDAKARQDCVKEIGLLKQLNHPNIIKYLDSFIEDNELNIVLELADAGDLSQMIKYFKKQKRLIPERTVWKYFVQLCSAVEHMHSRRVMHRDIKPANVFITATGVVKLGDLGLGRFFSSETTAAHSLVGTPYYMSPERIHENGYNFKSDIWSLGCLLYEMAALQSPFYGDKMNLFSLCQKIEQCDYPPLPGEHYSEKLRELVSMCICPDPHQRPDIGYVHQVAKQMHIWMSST
# [7] = biological target: Serine/threonine-protein kinase Nek6 (Homo sapiens) (UniProt Q9HC98); details: at 1 µM
# [8] = biological target: Serine/threonine-protein kinase Nek7 (Homo sapiens) (UniProt Q8TDX7); details: at 0.1 µM
# Sequence of Serine/threonine-protein kinase Nek7 (Homo sapiens) (Q8TDX7 whole entry, looked up): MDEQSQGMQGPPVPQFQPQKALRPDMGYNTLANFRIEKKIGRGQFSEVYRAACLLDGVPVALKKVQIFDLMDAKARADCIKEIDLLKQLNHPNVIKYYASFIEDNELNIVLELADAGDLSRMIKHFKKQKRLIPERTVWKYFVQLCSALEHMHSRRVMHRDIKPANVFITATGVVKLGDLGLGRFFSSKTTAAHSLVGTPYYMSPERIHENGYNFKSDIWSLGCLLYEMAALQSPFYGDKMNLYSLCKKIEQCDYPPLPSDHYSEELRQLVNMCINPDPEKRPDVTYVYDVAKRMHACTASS
# [9] = biological target: Serine/threonine-protein kinase Nek7 (Homo sapiens) (UniProt Q8TDX7); details: at 1 µM
# [10] = biological target: T4, Serine/threonine-protein kinase Nek9 (Homo sapiens) (UniProt Q8TD19); details: at 0.1 µM;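 further: reported value is the mean percent inhibition of NEK9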
# T4 sequence (whole entry): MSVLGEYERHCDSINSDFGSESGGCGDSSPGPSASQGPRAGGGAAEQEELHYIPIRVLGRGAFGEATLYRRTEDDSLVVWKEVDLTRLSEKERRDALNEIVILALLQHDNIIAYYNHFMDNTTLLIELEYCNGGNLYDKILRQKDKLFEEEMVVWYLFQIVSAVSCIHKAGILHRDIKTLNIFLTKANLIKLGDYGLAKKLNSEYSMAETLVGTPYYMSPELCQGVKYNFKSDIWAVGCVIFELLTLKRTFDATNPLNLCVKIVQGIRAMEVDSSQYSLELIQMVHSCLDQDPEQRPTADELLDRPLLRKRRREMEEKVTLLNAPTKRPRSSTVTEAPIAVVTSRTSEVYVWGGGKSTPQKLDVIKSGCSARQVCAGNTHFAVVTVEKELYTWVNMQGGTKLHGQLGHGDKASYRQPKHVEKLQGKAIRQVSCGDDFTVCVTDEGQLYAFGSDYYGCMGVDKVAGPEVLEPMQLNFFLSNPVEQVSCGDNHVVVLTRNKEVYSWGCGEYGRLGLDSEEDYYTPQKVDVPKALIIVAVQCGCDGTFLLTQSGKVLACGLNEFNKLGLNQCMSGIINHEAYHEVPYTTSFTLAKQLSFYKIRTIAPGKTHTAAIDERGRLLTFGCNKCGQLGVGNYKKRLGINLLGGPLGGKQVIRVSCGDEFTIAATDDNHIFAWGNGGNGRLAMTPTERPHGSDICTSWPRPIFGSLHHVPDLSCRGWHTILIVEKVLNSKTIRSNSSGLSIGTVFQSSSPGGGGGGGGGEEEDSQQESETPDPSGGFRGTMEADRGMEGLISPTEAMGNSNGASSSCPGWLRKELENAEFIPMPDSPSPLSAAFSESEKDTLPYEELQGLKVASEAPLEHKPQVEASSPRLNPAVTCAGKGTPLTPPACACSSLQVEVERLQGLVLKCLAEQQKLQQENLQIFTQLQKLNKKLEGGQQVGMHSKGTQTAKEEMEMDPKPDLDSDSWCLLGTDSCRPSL
structure (smiles),measurement,setting,value
CC1=C(C(=O)Nc2ccc3[nH]nc(C)c3c2)C(c2ccc(C(F)(F)F)cc2)CC(=O)N1 (stereo not given),inhibition,[1],2.46%
same,inhibition,[2],1.56%
same,inhibition,[3],2.57%
same,inhibition,[4],3.16%
same,inhibition,[5],3.29%
same,inhibition,[6],1.24%
same,inhibition,[7],-1.35%
same,inhibition,[8],3.34%
same,inhibition,[9],2.74%
same,inhibition,[10],1.92%
